Among all 39,000 compounds or so, about 1,500 (3.8%) were called active. The entries come from a sample that favours actives as a whole.

This test concerns HSkMC (human skeletal muscle cells). Nature of the test: cytotoxicity call (relative viability < 0.9). To be noted: 10 µM.
Consider `O=C(C[C@H]1C[C@H]2c3cc(NC(=O)NC4CCCC4)ccc3O[C@H]2[C@@H](CO)O1)NCc1ccc(-c2ccccc2)cc1`, for which the cytotoxicity call was “inactive”.
As to `C[C@@H]1CN([C@H](C)CO)C(=O)c2cccc(NC(=O)c3ccc(-c4nccs4)cc3)c2O[C@@H]1CN(C)C(=O)NC1CCCCC1`, the cytotoxicity call is “inactive”.
As to `CN(C)CCO[C@@H]1CC[C@@H]2[C@H]1OCCN2S(C)(=O)=O`, the cytotoxicity call was “inactive”.
Under `C[C@@H]1CCCCO[C@@H](CN(C)C(=O)CCC(F)(F)F)[C@@H](C)CN([C@@H](C)CO)C(=O)c2cc(NC(=O)Nc3ccccc3)ccc2O1` stands “inactive”.
To `Cc1noc(C)c1NC(=O)Nc1cccc2c1O[C@@H](CN(C)C(=O)NC(C)C)[C@H](C)CN([C@H](C)CO)C2=O` belongs “inactive”; to `C[C@@H]1CN([C@H](C)CO)C(=O)c2cc(NC(=O)Nc3cccc4ccccc34)ccc2O[C@@H](C)CCCCO[C@@H]1CN(C)CC1CCCCC1`, “active”; to `CC(C)NC(=O)N(C)C[C@@H]1Oc2ccc(NC(=O)Cc3ccccc3)cc2C(=O)N([C@@H](C)CO)C[C@@H]1C`, “inactive”.
Under `CNC[C@H]1Oc2c(NS(=O)(=O)c3cn(C)cn3)cccc2C(=O)N([C@H](C)CO)C[C@@H]1C` stands “inactive”; under `C[C@@H]1O[C@@H](O[C@H]2[C@H](O)[C@@H](O)[C@H](OC(=O)[C@]34CCC(C)(C)C[C@H]3C3=CC[C@H]5[C@@]6(C)CC[C@H](O[C@@H]7O[C@H](C(=O)O)[C@@H](O)[C@H](O)[C@H]7O)C(C)(C)[C@@H]6CC[C@@]5(C)[C@]3(C)CC4)O[C@@H]2CO)[C@H](O)[C@H](O)[C@H]1O`, “inactive”; under `CCC(=O)Nc1nc2[nH]c(COC)cc(=O)n2n1`, “inactive”.
Consider `COC1=CC(=O)C(O)=CC1=CC=Cc1ccccc1`, for which the cytotoxicity call is “active”.
As for `C[C@@H]1CN([C@@H](C)CO)C(=O)c2cccc(NS(=O)(=O)c3ccc(Cl)cc3)c2O[C@H]1CN(C)Cc1ccc(-c2ccccc2)cc1`, the cytotoxicity call was “inactive”.
Turning to `COc1ccc2c3c([nH]c2c1)[C@H](CO)N(C[C@]13CCN(CC1)Cc1cc(on1)-c1ccccc1)C(=O)Nc1ccc(cc1)F`, the cytotoxicity call was “active”.
`COc1ccc(CN(C)C[C@@H]2Oc3ccc(NC(=O)Nc4ccc(C(F)(F)F)cc4)cc3C(=O)N([C@@H](C)CO)C[C@H]2C)cc1`: the cytotoxicity call is “active”.
Regarding `CN1CCN(C)C1=O`, the cytotoxicity call is “inactive”.
For the compound `O=C(Nc1cc(Cl)cc(Cl)c1O)c1c(O)c(Cl)cc(Cl)c1Cl`, the cytotoxicity call is “inactive”.
Consider `CC(=O)OC1CC(O)C(C)(C)C2CC(OC(C)=O)C3(C)C(CCC4(C)C(c5ccoc5)OC(=O)C5OC543)C12C` (stereo not drawn), for which the cytotoxicity call was “inactive”.
To `COc1ccc(S(=O)(=O)Nc2ccc3c(c2)C(=O)N([C@H](C)CO)C[C@H](C)[C@H](CN(C)S(C)(=O)=O)OCCCC[C@H](C)O3)cc1` belongs “inactive”; to `C[C@@H]1CN([C@@H](C)CO)C(=O)c2cccc(NC(=O)Nc3ccc(F)cc3)c2O[C@H]1CN(C)CC1CCCCC1`, “inactive”; to `CO[C@@H]1CN(C)C(=O)c2cc(NS(=O)(=O)c3cn(C)cn3)ccc2OC[C@@H](C)N(CCC(F)(F)F)C[C@H]1C`, “inactive”.
Under `COc1ccc(-c2ccc3n(c2=O)C[C@@H]2[C@@H](CO)[C@H](C(=O)NCC4CC4)[C@H]3N2S(C)(=O)=O)cc1` stands “inactive”; under `C[C@H]1CN([C@@H](C)CO)C(=O)c2cc(NC(=O)CCCN(C)C)ccc2O[C@H]1CN(C)C(=O)NC1CCCCC1`, “inactive”.
As to `C[C@@H]1CCCCO[C@H](CN(C)CC2CCCCC2)[C@H](C)CN([C@@H](C)CO)C(=O)c2cc(NC(=O)Nc3cccc4ccccc34)ccc2O1`, the cytotoxicity call is “active”.
Under `C[C@@H]1CN([C@H](C)CO)C(=O)c2cccc(NC(=O)CCCCCC(=O)Nc3ccccc3N)c2O[C@H]1CN(C)C(=O)Nc1ccccc1` stands “inactive”; under `C[C@H]1CCCCO[C@H](CN(C)C(=O)Nc2cccc3ccccc23)[C@@H](C)CN([C@@H](C)CO)C(=O)c2cc(NC(=O)c3ccncc3)ccc2O1`, “inactive”.
Under `CC(C)NC(=O)Nc1ccc2c(c1)CC(=O)N([C@@H](C)CO)C[C@H](C)[C@H](CN(C)Cc1ccc3c(c1)OCO3)O2` stands “inactive”; under `CN(C)c1ccc2c(=O)[nH][nH]c(=O)c2c1`, “inactive”.
Take `COc1ccc(NC(=O)Nc2ccc3c(c2)CC(=O)N([C@@H](C)CO)C[C@H](C)[C@@H](CN(C)Cc2ccc(C(F)(F)F)cc2)O3)cc1`: the cytotoxicity call was “inactive”.
Under `C[C@@H]1CN([C@@H](C)CO)C(=O)Cc2cc(NC(=O)NC3CCCCC3)ccc2O[C@@H]1CN(C)C(=O)Nc1cccc2ccccc12` stands “inactive”; under `C[C@@H]1CN([C@@H](C)CO)C(=O)c2cc(NC(=O)C3CC3)ccc2O[C@H]1CN(C)S(=O)(=O)c1ccccc1`, “inactive”; under `C[C@H](CO)N1C[C@H](C)[C@@H](CN(C)Cc2ccc(C(F)(F)F)cc2)Oc2ccc(NC(=O)Nc3ccccc3)cc2CC1=O`, “inactive”.
On to `C[C@@H]1CN([C@H](C)CO)C(=O)c2cccc(NC(=O)C3CCCCC3)c2O[C@@H]1CN(C)C(=O)Nc1ccc(C(F)(F)F)cc1`, for which the cytotoxicity call is “inactive”.
Under `COc1ccc(S(=O)(=O)Nc2ccc3c(c2)C(=O)N([C@H](C)CO)C[C@H](C)[C@H](CN(C)C(=O)Nc2ccccc2)OCCCC[C@H](C)O3)cc1` stands “inactive”; under `C[C@H]1CCCCO[C@@H](CN(C)C(=O)Nc2ccc(F)cc2)[C@@H](C)CN([C@@H](C)CO)C(=O)c2cc(NS(=O)(=O)c3cccs3)ccc2O1`, “inactive”.
With `C[C@@H]1CCCCO[C@H](CN(C)C(=O)Nc2ccccc2)[C@@H](C)CN([C@H](C)CO)C(=O)c2cc(NC(=O)Nc3ccc(F)cc3)ccc2O1`, the cytotoxicity call is “inactive”.
Under `C[C@@H]1CN([C@H](C)CO)C(=O)c2cc(NC(=O)Nc3ccc(F)cc3)ccc2O[C@@H]1CN(C)C(=O)Nc1cccc2ccccc12` stands “active”; under `C[C@@H]1CN([C@H](C)CO)C(=O)c2cccc(NS(=O)(=O)c3ccccc3)c2O[C@@H]1CN(C)CC1CC1`, “inactive”.
As to `COc1ccc(CN(CCN(C)C)c2ccccn2)cc1.O=C(O)C=CC(=O)O`, the cytotoxicity call was “inactive”.
`CCCCCCCCCCCCCCCC[N+](C)(C)C`: the cytotoxicity call was “active”.
Consider `O=c1[nH]cc(F)c(=O)[nH]1`, for which the cytotoxicity call is “inactive”.
To `CCS(=O)(=O)Nc1ccc2c(c1)C(=O)N(C)[C@@H]1CC[C@@H](CC(=O)N[C@H]3CCN(Cc4ccccc4)C3)O[C@H]1CO2` belongs “inactive”.
To `COc1ccc(cc1)S(=O)(=O)N1CC[C@]2(CC1)CN([C@H](CO)c1c2c2ccc(cc2n1C)OC)C(=O)CN(C)C` belongs “active”; to `C[C@@H]1CCCCO[C@H](CN(C)C(=O)Nc2cccc3ccccc23)[C@H](C)CN([C@H](C)CO)C(=O)c2cc(NS(=O)(=O)c3ccc(Cl)cc3)ccc2O1`, “inactive”.
On to `COc1ccc(S(=O)(=O)Nc2ccc3c(c2)C(=O)N([C@H](C)CO)C[C@@H](C)[C@H](CN(C)S(C)(=O)=O)O3)cc1`, for which the cytotoxicity call was “inactive”.
To `C[C@@H]1CN([C@H](C)CO)C(=O)Cc2cc(NC(=O)Nc3ccc(F)cc3)ccc2O[C@H]1CN(C)CC1CCCCC1` belongs “inactive”; to `COc1ccc(NC(=O)N(C)C[C@@H]2OCCCC[C@@H](C)Oc3ccc(NC(=O)Cc4ccccc4)cc3C(=O)N([C@@H](C)CO)C[C@H]2C)cc1`, “inactive”; to `C[C@H](CO)N1C[C@H](C)[C@H](CN(C)C(=O)Nc2ccccc2)OCc2ccccc2-c2c(n(C)c3ccccc23)C1=O`, “inactive”.
To `C[C@@H]1CN([C@@H](C)CO)C(=O)Cc2cc(NC(=O)CCC(F)(F)F)ccc2O[C@H]1CN(C)Cc1ccc(Cl)c(Cl)c1` belongs “active”; to `Cc1noc(C)c1NC(=O)N(C)C[C@@H]1Oc2ccc(NC(=O)Nc3ccc(C(F)(F)F)cc3)cc2C(=O)N([C@H](C)CO)C[C@@H]1C`, “inactive”; to `C[C@@H]1CN([C@@H](C)CO)S(=O)(=O)c2ccc(Br)cc2O[C@H]1CN(C)S(=O)(=O)c1ccccc1`, “inactive”.
To `COc1ccccc1C#Cc1ccc2c(c1)O[C@@H](CN(C)Cc1cncnc1)[C@H](C)CN([C@@H](C)CO)S2(=O)=O` belongs “active”; to `CCS(=O)(=O)Nc1ccc2c(c1)C(=O)N(C)C[C@@H](OC)[C@@H](C)CN(Cc1nccs1)[C@@H](C)CO2`, “inactive”; to `N=C(N)SCc1csc(N)n1`, “inactive”.
Turning to `Cc1noc(C)c1NC(=O)Nc1ccc2c(c1)C(=O)N([C@@H](C)CO)C[C@@H](C)[C@H](CN(C)C(=O)Nc1cccc3ccccc13)OCCCC[C@@H](C)O2`, the cytotoxicity call is “active”.
To `COc1ccc(-c2cnc3c(c2)C(=O)N([C@@H](C)CO)C[C@@H](C)[C@@H](CN(C)C(=O)C2CCOCC2)O3)cc1` belongs “inactive”.
Take `C=CC(=O)NS(=O)(=O)c1ccccc1`: the cytotoxicity call was “inactive”.
To `C[C@@H]1CN([C@H](C)CO)C(=O)Cc2cc(NC(=O)c3ccncc3)ccc2O[C@@H]1CN(C)S(=O)(=O)c1ccc(F)cc1` belongs “inactive”; to `O=C(C[C@H]1CC[C@@H](NS(=O)(=O)c2ccc(F)cc2)[C@H](CO)O1)N1CCC(Cc2ccccc2)CC1`, “inactive”.
Under `O=C(C[C@@H]1CC[C@H]2[C@@H](COC[C@H](O)CN2C(=O)c2ccncc2)O1)NC1CCC1` stands “inactive”; under `C[C@H]1CN([C@@H](C)CO)C(=O)Cc2cc(NS(C)(=O)=O)ccc2O[C@H]1CN(C)Cc1ccc(C(F)(F)F)cc1`, “inactive”; under `C[C@H]1CN([C@@H](C)CO)S(=O)(=O)c2ccc(-c3cncnc3)cc2O[C@@H]1CN(C)C(=O)C1CCCCC1`, “inactive”.
To `CN(C)CC[C@H](CSc1ccccc1)Nc1ccc(S(=O)(=O)NC(=O)c2ccc(N3CCN(Cc4ccccc4-c4ccc(Cl)cc4)CC3)cc2)cc1[N+](=O)[O-]` belongs “inactive”.
Turning to `COc1ccc(CN(C)C[C@@H]2OCCCC[C@@H](C)Oc3ccc(NC(=O)Nc4ccccc4)cc3C(=O)N([C@@H](C)CO)C[C@@H]2C)cc1`, the cytotoxicity call was “inactive”.
Under `Nc1ncnc2c1ncn2C1OC(CO)C(O)C1O` (stereo not drawn) stands “inactive”; under `CN1C(=O)CS(=O)(=O)[C@@H]1c1ccccc1`, “inactive”.
Under `CC(C)C[C@H]1NC(=O)[C@@H](CCCN)NC(=O)[C@H](C(C)C)NC(=O)[C@H]2CCCN2C(=O)[C@@H](Cc2ccccc2)NC(=O)[C@@H](CC(C)C)NC(=O)[C@@H](CCCN)NC(=O)[C@H](C(C)C)NC(=O)[C@H]2CCCN2C(=O)[C@@H](Cc2ccccc2)NC1=O` stands “active”.

The values above are taken from the antibiotic and cytotoxicity screens of Wong et al. (2023).
